In the library only some 21% were active in any assay of this set; here they are far more common.
Cycloheximide cs: Cycloheximide Counterscreen for Small Molecule Inhibitors of Shiga Toxin | cell reporter, cycloheximide protein synthesis inhibition counterscreen | max response, % | hit rate 12% among 300,000 | AID 2314, 2010; in the data active = max response mostly above about 13%, no sharp cut-off; inactive = mostly below about 14%; also: read at 38.3 µM for the half of the compounds with a filed dose; 0% is about no effect
NS1 inh: qHTS Assay for Inhibitors of Influenza NS1 Protein Function. Potency, µM (titrated, usually from 46.1 µM), for the others: at the top dose activity, positive = more growth. hit rate 0.4% among 270,000. AID 2326, 2010; calls by dose curve; also: potency is read from the fitted curve at half-maximal effect; actives are rising curves; nearly all actives have a fitted effect of over 50% in size
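OD600 was taken as the measure of yeast growth restored by compound in an NS1-expressing S. cerevisiae strain. Cells had been washed out of glucose medium and diluted 1:100 into galactose -URA medium, pH 6.0.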
Pf growth 48h: Primary qHTS for delayed death inhibitors of the malarial parasite plastid, 48 hour incubation | P. falciparum luciferase growth in erythrocytes, 48 h | Potency, µM (top dose mostly 28.7 µM), inactives show top-dose activity change, negative = inhibition, usual class: inhibitors | hit rate 5.9% among 310,000; also: potency is read from the fitted curve at half-maximal effect; % is scaled to controls: 0 for no effect and ±100 for the full control effect
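Firefly luciferase activity from engineered P. falciparum reports growth; inhibitors lower the luminescent signal. Cultures contained 2% hematocrit erythrocytes at 0.1% final parasitemia.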
SARS PLP yeast: qHTS of Yeast-based Assay for SARS-CoV PLP. AID 485353, 2010. hit rate 0.19% among 330,000. S. cerevisiae expressing SARS-CoV PLpro, growth rescue. Potency, µM (top dose mostly 32.9 µM), without a hit: top-dose activity, positive = growth rescue, actives largely listed as activators; calls by dose curve; also: potency is read from the fitted curve at half-maximal effect; 0% is about no effect; nearly all actives have a fitted effect of over 55% in size
Pf growth 96h: Primary qHTS for delayed death inhibitors of the malarial parasite plastid, 96 hour incubation. P. falciparum luciferase reporter growth, 96 h. Potency, µM (series often up to 28.7 µM), for inactives: top-dose activity change, negative = inhibition, actives largely listed as inhibitors. hit rate 6.9% among 320,000. AID 504834, 2011; also: potency is read from the fitted curve at half-maximal effect; % is scaled to controls: 0 for no effect and ±100 for the full control effect
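Compounds incubated with erythrocytes infected by luciferase-expressing P. falciparum (2% hematocrit, 0.05% parasitemia final) for 96 hours, 37 C in 5% CO2. Growth inhibition scored as decreased luciferase luminescence.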
Shiga inhibitor: A qHTS for Small Molecule Inhibitors of Shiga Toxin. inhibition, % at 38.7 µM. Vero cells, Shiga toxin protein synthesis inhibition reporter. hit rate 9.2% among 290,000. AID 2315, 2010; in the data active = inhibition mostly above about 28%, no sharp cut-off; inactive = mostly below about 43%; also: 0% is about no effect
* = called active by the depositor; ? = inconclusive; . = not tested or not shown; + = active, no number; ! = repeats disagree. Unless noted, calls follow the shape of the dose curve; as a rule, active = well fitted inhibition curve with a large enough effect; inconclusive = small, poorly fitted or top-dose-only effect, or another doubt; inactive = no such curve, though single readings can be large or run the other way.

SMILES | Cycloheximide cs | NS1 inh | Pf growth 48h | SARS PLP yeast | Pf growth 96h | Shiga inhibitor
COc1cc(OC)cc(-c2cc3nc(C)c(CCC(=O)O)c(C)n3n2)c1 | -7 | 2% | . | -1% | 9.3µM* | -19
Cc1ccc(SCC(=O)NCCc2ccccc2)cc1 | 14* | 24% | 20% | -7% | ? | 18
COc1ccc(C(C(=O)Nc2ccc(C(C)C)cc2)N(Cc2ccco2)C(=O)CC2NC(=O)NC2=O)cc1 (stereo not drawn) | 8 | . | 1.5µM* | 1% | ? | -4
COCCOC1CCN(C(=O)c2cc(COc3ccc(F)cc3F)on2)CC1 | 23* | 15% | 12% | 1% | ? | 75
O=C(O)CN1C(=O)c2ccc(Oc3ccc4c(c3)C(=O)N(CC(=O)O)C4=O)cc2C1=O | -5 | 1% | 2.1µM* | 0% | 50% | -12
Cc1ccc(S(=O)(=O)NC(=O)C2CCCCC2)cc1 | . | . | -2% | 3% | 19% | .
c1ccc(OCCOc2ncnc3ccccc23)cc1 | 37* | -14% | 193% | 0% | ? | 93*
O=C(C1=C[C@@H](c2coc3ccccc3c2=O)C[C@@H](OCCCCO)O1)N1CCN(Cc2ccc3c(c2)OCO3)CC1 | -2 | -12% | ? | -1% | 3.3µM* | -8
CCNC(=O)N1CCN(CCCC(c2ccc(F)cc2)c2ccc(F)cc2)CC1 | . | -16% | 1.5µM* | . | 1.7µM* | .
Cc1ccc(SCC(=O)Nc2cccc(NC(=O)c3ccco3)c2)cc1 | 9 | -30% | ? | -4% | 35% | 15
COc1ccc(C(C(=O)NC2CCCC2)N(C(=O)c2ccco2)c2ccc3c(c2)OCO3)cc1OC (stereo not drawn) | -3 | -10% | ? | -8% | ? | 18
COc1ccc(-c2oc3ncnc(NCCN4CCOCC4)c3c2-c2ccc(OC)cc2)cc1 | -1 | -147% | . | 0% | ? | -23
COC(=O)c1ccc(N2CCN(C(=O)C3CC3)CC2)c([N+](=O)[O-])c1 | 1 | 1% | 6% | 0% | ? | -2
O=C(NCc1nc2ccccc2[nH]1)C1CCCCC1 | 8 | 0% | 11% | 0% | 154% | 11
Cc1cc(C)c2nc(N3CCC(C(=O)NCCCN4CCCCC4)CC3)sc2c1 | 5 | 1% | . | 10% | . | 18
O=C(c1cc(-c2ccncc2)nc2ccc(Cl)cc12)N1CCN(C(=O)C2CCCO2)CC1 (stereo not drawn) | -3 | -5% | -16% | -10% | 7% | -8
COc1ccccc1C(=O)NCCSCc1c(F)cccc1Cl | 23* | -42% | ? | -7% | 10µM* | 25
CC(SC#N)C(=O)C12CC3CC(CC(C3)C1)C2 (stereo not drawn) | 16 | . | 13µM* | -11% | 30% | -6
Cc1ccc(C)c(NC2=C(Cl)C(=O)OC2OC(C)C)c1 (stereo not drawn) | 9 | . | -2% | -8% | -5% | -6
O=C(Cc1ccc(F)cc1)Nc1nccs1 | 2 | 22% | ? | -2% | ? | 2
COC(=O)c1ccc(C(=O)Nc2ccc(N)cc2N)cc1 | -3 | -1% | 4.1µM* | -2% | -9% | 6
O=C(N/N=C/c1cc2c(cc1Cl)OCO2)c1cc(-c2ccccc2)n[nH]1 | -1 | 8% | ? | 1% | -26% | -23
Cc1ccc(C(=O)N/C(=C\c2ccco2)C(=O)NCCCn2ccnc2)cc1 | 1 | 4% | 40% | -3% | 9.3µM* | -4
C(=N\Nc1nc2ccccc2[nH]1)/c1c[nH]c2ccccc12 | 54* | 11% | 0.66µM* | 17% | 26% | 67*
Cc1nc(C(=O)NC2CC2)sc1C1(C)CC(c2ccccc2)=NO1 (stereo not drawn) | 18* | -45% | -11% | 1% | -4% | 20
SMILES | Cycloheximide cs | NS1 inh | Pf growth 48h | SARS PLP yeast | Pf growth 96h | Shiga inhibitor
CCOC(=O)CSc1nnc2c(n1)C1(C)CCC2C1(C)C (stereo not drawn) | -2 | -12% | -11% | 10% | 3.3µM* | 0
COc1ccc(/C=C2\CCCc3c2nc2ccccc2c3C(=O)OCC(=O)c2c(N)n(C)c(=O)n(C)c2=O)cc1 | -3 | ? | ? | 16% | 4.1µM* | -15
CN(C)c1ccc(NC(=O)Nc2cccc(Cl)c2)cc1 | 31* | 9% | 4% | -8% | 14% | 50*
COc1ccc(NC(=O)c2oc3ccccc3c2NC(=O)C2CCCO2)cc1OC (stereo not drawn) | 37* | . | ? | 1% | 43% | 29
COc1ccc2c(c1)O/C(=C\c1sccc1C)C2=O | 24* | -3% | -72% | 10% | 81% | 123
CCC1CCCCN1C(=O)COc1ccc(F)cc1 (stereo not drawn) | 1 | -2% | 1% | 0% | 116% | -8
Cc1[nH]c2ccccc2c1C(=O)C(=O)Nc1ccc2c(c1)OCO2 | 28* | -10% | 0% | 4% | ? | 47*
COc1cccc(NC(=O)NC2(C(=O)N3CCN(C)CC3)CCCCC2)c1 | 11 | 4% | 9% | -7% | 0% | 22
Cc1onc(-c2ccccc2)c1C(=O)N/N=C/c1ccc([N+](=O)[O-])s1 | 1 | -30% | 12µM* | -67% | ? | -1
C=CCOc1ccc(/C=N/Nc2ccccn2)cc1OC | 57* | . | 158% | -1% | 202% | 101*
O=C1NC(c2ccccn2)Nc2sc3c(c21)CCC3 (stereo not drawn) | 31* | -18% | 59% | 3% | 2% | 99*
COc1cccc(S(=O)(=O)NCc2ccc3c(c2)OCO3)c1 | 4 | -6% | . | 0% | -20% | -13
CCOc1ccc(N2CC(C(=O)NCCN3C(=O)S/C(=C\c4ccc(OC)c(OC)c4)C3=O)CC2=O)cc1 (stereo not drawn) | -3 | -7% | -8% | 4% | -6% | -6
COc1ccc(C(=S)NC2CCCCC2)cc1 | 20* | 2% | 53% | 1% | 41% | 27
Cc1cccc(Oc2coc3cc(OC(=O)c4cncc(Br)c4)ccc3c2=O)c1 | 2 | -33% | 25% | -1% | 39% | 22
CC1CCCC/C1=N\NC(=S)Nc1cccnc1 (stereo not drawn) | 4 | 5% | 0% | 1% | 1% | 18
NC(=O)C1CCN(CC(=O)Nc2ccccc2N2CCOCC2)CC1 | -5 | 4% | 5% | 0% | 15% | -6
Cc1ccccc1N(C(=O)c1snc(C(N)=O)c1N)C(C(=O)NCC1CCCO1)c1ccc(N(C)C)cc1 (stereo not drawn) | -7 | 3% | 1.7µM* | 1% | ? | -7
CCCCCCOC(=O)C(C#N)c1nc2ccccc2nc1N1CCN(CC)CC1 (stereo not drawn) | -4 | -46% | ? | 2% | ? | 2
